Bioassay records deposited in PubChem by several laboratories.
Rows were chosen to be rich in hits. Some 4% of all compounds tested hit in one or more screens of this group.
Mtb UGM inh: blocks M. tuberculosis UGM enzyme; P9WIQ1; purified UGM, fluorescence polarization probe displacement; inhibition, % at 10 µM; 0.06% of 320,000 active; in the data active means inhibition above about 10%, passing the limit was not always enough
RecA splice inh: inhibitors of M. tuberculosis RecA intein splicing | 0.75% of 290,000 active | cell-free RecA intein splicing, fluorescence | P9WHJ3 | inhibition, % (no concentration beside the values); in the data active means inhibition above about 30%
Mtb betalactam: beta-lactam sensitization of Mtb H37Rv; inhibition, % at 25 µM; 0.27% of 330,000 active; AID 434955; M. tuberculosis H37Rv growth with meropenem, percent inhibition; call rule not given here;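 further: growth measured after seven days incubation then overnight dye step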
Mtb FBA inh: inhibitors of M. tuberculosis fructose-bisphosphate aldolase. P9WQA3. purified M. tuberculosis FBA, fluorescence read-out. inhibition, % at 1 µM. 2.3% of 360,000 active. AID 588726
GDH-TPI counter-1: inhibits GDH-TPI coupling enzymes, artifact for Mtb FBA screen; GDH-TPI coupled enzyme counterscreen, NADH absorbance; inhibition, % at 4.8 µM; 1.2% of 360,000 active; in the data active means inhibition above about 30%
Rv3671c inh: inhibits the M. tuberculosis serine protease Rv3671c. P9WHR9. 0.048% of 320,000 active. inhibition, % at 5.96 µM; in the data active means inhibition above about 38%;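 further: extracellular domain of Rv3671c used as enzyme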
Target sequence (P9WHR9 whole entry, looked up, the tested form may be a part): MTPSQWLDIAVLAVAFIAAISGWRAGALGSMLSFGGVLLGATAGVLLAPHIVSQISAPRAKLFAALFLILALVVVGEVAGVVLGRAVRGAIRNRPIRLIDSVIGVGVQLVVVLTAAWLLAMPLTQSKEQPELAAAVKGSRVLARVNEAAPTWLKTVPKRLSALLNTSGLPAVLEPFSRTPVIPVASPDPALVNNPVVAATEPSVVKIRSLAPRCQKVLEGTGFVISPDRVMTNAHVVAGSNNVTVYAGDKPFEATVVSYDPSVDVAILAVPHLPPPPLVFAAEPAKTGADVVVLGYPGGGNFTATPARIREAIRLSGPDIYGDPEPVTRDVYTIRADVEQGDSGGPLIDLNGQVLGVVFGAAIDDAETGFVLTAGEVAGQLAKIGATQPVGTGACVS
GFP chromophore: counter-screen: blocks GFP chromophore formation. EC50, µM. cell-free GFP chromophore formation, fluorescence. AID 434968. 83% of 2,100 active. shares compounds with RecA splice inh; call rule not given here
Rv3671c cf: Rv3671c protease inhibition, confirmation; shares compounds with Rv3671c inh; inhibition, % at 5.96 µM; 40% of 140 active; in the data active means inhibition above about 38%
Mtb FBA inh conf: Mtb FBA inhibition, confirmed; shares compounds with Mtb FBA inh; purified M. tuberculosis FBA, fluorescence read-out; inhibition, % at 1 µM; 78% of 5,600 active; AID 651616
GDH-TPI counter-2: counter-screen for M. tuberculosis FBA inhibitors: GDH-TPI coupled enzyme inhibition; shares compounds with Mtb FBA inh; GDH-TPI coupled enzyme counterscreen, fluorescence; inhibition, % at 1 µM; 81% of 5,600 active; AID 652141; in the data active means inhibition above about 10%
Each line names hits and unclear results; the compound was inactive in the other large screens (follow-up assays come after a bar, where shown). Unless noted, no stated cut-off is given here; in the data, active means inhibition above about 27%; inactive means the rest.

NNC(=O)c1cc2ccccc2cc1O	Rv3671c inh 37 | Rv3671c cf inactive
CC(C)CNC(=O)C1CCN(S(=O)(=O)c2ccc3c(c2)OCCO3)CC1	none
O=C(CCN1C(=O)C2C3CC(C(Br)C3Br)C2C1=O)OCC(=O)c1cccc([N+](=O)[O-])c1 (stereo unspecified)	none
COc1cc(C=NNc2ccc(S(=O)(=O)Nc3ccccc3C(=O)O)cc2[N+](=O)[O-])ccc1O	Rv3671c inh 47 (no result: RecA splice inh) | Rv3671c cf 42
CCOC(=O)c1cnn(-c2cc(C)nc3c(-c4ccccc4)c(C)nn23)c1N	none
CC1(C(=O)NCc2ccc3c(c2)OCO3)CCN1C(=O)Cc1ccc(Cl)cc1Cl (stereo unspecified)	none (no result: Mtb UGM inh, RecA splice inh, Mtb betalactam, Rv3671c inh)
NNC(=O)Cn1c(-c2ccccn2)nc2ccccc21	none
Nc1cc2c(cc1Br)-c1c(C(=O)O)cccc1C2O (stereo unspecified)	none (no result: Mtb UGM inh, RecA splice inh, Mtb betalactam, Rv3671c inh)
N#CCN(CC#N)C(=O)C1c2ccccc2Oc2ccccc21	Rv3671c inh 104 | Rv3671c cf inactive
CCN(c1ccccc1)S(=O)(=O)c1ccc(C(=O)Nc2cc(C)ccn2)cc1	none (no result: RecA splice inh)
O=C(Cc1ccc(S(=O)(=O)N2CCOCC2)s1)NCCc1ccc(F)cc1	none
O=c1[nH]c(N2CCOCC2)cc2ccccc12	RecA splice inh 69, Mtb FBA inh 45 | GFP chromophore 24 | Mtb FBA inh conf 144 | GDH-TPI counter-2 100
c1ccc(CCN2CN=C(Nc3nc4ccccc4s3)NC2)cc1	Rv3671c inh 78 | Rv3671c cf inactive
O=C(NCc1cccs1)c1cccc(Nc2nc3ccc(Br)cc3[nH]2)c1	Rv3671c inh 43 | Rv3671c cf 37
O=C(NC(=S)NNC(=O)c1ccccc1O)c1cccnc1	Rv3671c inh 47 | Rv3671c cf 44
Cc1onc(-c2ccccc2)c1C(=O)Nc1nnc(CC(C)(C)C)s1	none
O=c1cc[nH]c2c1ccc1c(=O)cc[nH]c12	Rv3671c inh 50 | Rv3671c cf inactive
Cc1ccc(S(=O)(=O)N2CN(CC3CCCO3)c3nc4ccccc4nc32)c(C)c1 (stereo unspecified)	none
CC1CCN(CC(=O)Nc2nc(-c3ccccc3)cs2)CC1	none
COCCn1c(N)c(C(=O)NCc2cccs2)c2nc3ccccc3nc21	RecA splice inh 62, Mtb FBA inh 101 | GFP chromophore inactive | Mtb FBA inh conf 116 | GDH-TPI counter-2 77
CCOC(=O)c1sc(NC(=O)CSc2ccccn2)c(C#N)c1C	none
C[C@H](CO)N1C[C@H](C)[C@H](CN(C)C(=O)Nc2ccc(C(F)(F)F)cc2)OCc2cnnn2CCCC1=O	none (no result: Mtb UGM inh, RecA splice inh, Mtb betalactam, Rv3671c inh)
Cc1sc(-c2ccncc2)nc1OC(=O)c1ccccc1	Rv3671c inh 44 | Rv3671c cf 61
CCOc1ccc(NC(=O)C2CCCN(S(=O)(=O)c3ccc4c(c3)C(C)(C)C(=O)N4C)C2)cc1 (stereo unspecified)	none (no result: Mtb UGM inh, RecA splice inh, Mtb betalactam, Rv3671c inh)
CC(Oc1ccc2c(-c3ccccc3)cc(=O)oc2c1)C(=O)NCc1ccccn1 (stereo unspecified)	none (no result: RecA splice inh)
Cc1oc2cc([N+](=O)[O-])c(O)c([N+](=O)[O-])c2c1C(=O)c1ccc(Cl)cc1	RecA splice inh 37, Mtb FBA inh 72, GDH-TPI counter-1 31 | GFP chromophore 22 | Mtb FBA inh conf inactive | GDH-TPI counter-2 13
Cc1noc(C(=O)Nc2ccc(F)c(Cl)c2)c1Cl	Rv3671c inh 61 | Rv3671c cf inactive
c1coc(-c2nc3ccccc3nc2-c2ccco2)c1	none
Cc1cc(C)cc(-n2c(O)c(C=NC3CCS(=O)(=O)C3)c3ccccc3c2=O)c1 (stereo unspecified)	Rv3671c inh 58 | Rv3671c cf 48
O=c1oc(-c2ccccc2Br)nc2ccccc12	Rv3671c inh 40 | Rv3671c cf 66
Cc1ccc(OCCn2cc(/C=N/NC(=O)c3ccncc3)c3ccccc32)cc1	Rv3671c inh 40 | Rv3671c cf inactive
C=CCNC(=S)N1CCN(C2CCCCC2)CC1	Rv3671c inh 40 | Rv3671c cf inactive
COc1cc(OC)nc(NC(=O)COC(=O)c2cccc(Cl)c2)n1	Rv3671c inh active | Rv3671c cf inactive
COC(=O)c1ccccc1-c1c2ccc(=N)cc-2oc2cc(N)ccc12	Mtb UGM inh 138, Rv3671c inh 166 (no result: RecA splice inh) | Rv3671c cf 164
CSc1ccccc1NC(=O)c1cccc(S(=O)(=O)N2CCN(C)CC2)c1	none
COCCCNc1c2c3c(cccc3[nH]c1=O)C(=O)c1ccccc1-2	Mtb UGM inh 102, Rv3671c inh 137 (no result: RecA splice inh) | Rv3671c cf 145
COC(=O)[C@H](C(C)C)N(Cc1ccccc1)S(=O)(=O)CCNC1CCCC1	none (no result: Mtb UGM inh, RecA splice inh, Mtb betalactam, Rv3671c inh)
CCOc1ccccc1Oc1coc2cc(OC(=O)c3ccco3)ccc2c1=O	RecA splice inh 33, Mtb FBA inh 32 | GFP chromophore inactive | Mtb FBA inh conf 29 | GDH-TPI counter-2 21
CCOc1ccccc1N1CCN(C(=O)C2CSC3(C)CCC(=O)N23)CC1 (stereo unspecified)	none (no result: RecA splice inh)
O=C(OCc1cn(-c2ccc(Cl)cc2)nn1)c1ccccc1	none
Cc1ccccc1NC(=O)Nc1nc(C(N)C2CCCCC2)cs1 (stereo unspecified)	none (no result: Mtb UGM inh, RecA splice inh, Mtb betalactam, Rv3671c inh)
O=C(N/N=C/c1cc([N+](=O)[O-])ccc1O)NC12CC3CC(CC(C3)C1)C2	Rv3671c inh 52 | Rv3671c cf inactive
CC(NCc1ccc(-c2ccccc2)cc1)C(O)c1ccccc1 (stereo unspecified)	none
CCN(c1ccccc1)S(=O)(=O)c1ccc(N2CCN(c3ccc(OC)cc3)CC2)nc1	Rv3671c inh 102 (no result: RecA splice inh) | Rv3671c cf inactive
Cc1cccc2c(N=O)c(O)[nH]c12	Rv3671c inh 48 | Rv3671c cf inactive
Nc1ccc(O)c2c1C(=O)c1ccccc1C2=O	RecA splice inh 42, Rv3671c inh 56 | Rv3671c cf 38
CCCCOc1ccc(C(=O)N/C(=C/C=C/c2ccccc2)C(=O)O)cc1	none
Cc1cc(OC(=O)c2ccco2)c2c3c(c(=O)oc2c1)CCCC3	Rv3671c inh 60 | Rv3671c cf 73
O=C(Nc1cccc(Cl)c1)c1ccccc1	none (no result: RecA splice inh)
COc1cccc(CSc2nc3ccncc3[nH]2)c1	Rv3671c inh 183 | Rv3671c cf inactive
Cc1c(C(=O)N(C)CCCCN2CCOCC2)oc2c(F)cccc12	none
O=C1CC(C(=O)N2CCc3ccccc32)CN1c1ccccc1 (stereo unspecified)	none
CC(=O)[C@]1(O)Cc2c(O)c3c(c(O)c2[C@@H](O[C@H]2C[C@H](N)[C@H](O)[C@H](C)O2)C1)C(=O)c1ccccc1C3=O	Mtb UGM inh 70, Rv3671c inh 69 (no result: Mtb FBA inh, GDH-TPI counter-1) | Rv3671c cf 81
